Source: PubChem (National Center for Advancing Translational Sciences (NCATS))
A selection: hits, their analogues and other compounds. The true share with any hit is near 1.5%.
FEN1 inhibitor – blocks human flap endonuclease 1 | actives 0.35% (n = 390,000) | Recombinant FEN1 flap cleavage, fluorescence, 15 min | P39748 | AID 588795 | Potency, µM (top dose mostly 114 µM), usual class: inhibitors; further: nearly all actives have a fitted effect of over 65% in size
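In this screen, 50 nM flap DNA substrate was added to 10 nM FEN1 pretreated with compound for 15 min at room temperature; cleavage was followed with reads at 0 and 15 min, and Hill fitting gave concentration–response parameters.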
KAT2A inh – blocks human GCN5L2 histone acetyltransferase; Q92830; GCN5L2 HAT assay, ThioGlo1 CoA-SH fluorescence; Potency, µM (doses to about 58.9 µM), actives largely listed as inhibitors; actives 0.21% (n = 390,000)
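Fluorescence readout, Ex340nm/Em540nm: ThioGlo1 (50uM final) reacts with free CoA thiol released as 20nM GCN5L2 acetylates H3(1-25) peptide (75uM) using acetyl-CoA (70uM). Compound and enzyme sat 15 min beforehand; 20 min room-temperature reaction.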
BLM inh – blocks DNA unwinding by human BLM helicase | AID 2528 | Potency, µM (doses to about 56.1 µM), most hits filed as inhibitors | recombinant BLM DNA unwinding, fluorescence dequenching | P54132 | actives 0.2% (n = 350,000); further: nearly all actives have a fitted effect of over 35% in size
RECQ1 helicase – blocks DNA unwinding by human RECQ1; actives 0.54% (n = 240,000); RECQ1 DNA unwinding, red fluorescence kinetic read; P46063; Potency, µM (titrated, usually from 57.3 µM), usual class: inhibitors; further: nearly all actives have a fitted effect of over 30% in size
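50 nM RECQ1T1 preincubated 15 min with compound in Tris pH 8.0 buffer with MgCl2, DTT, Tween-20 and 2.5 ug/ml poly(dI-dC); started with 200 nM TAMRA/BHQ-2 forked duplex and 2 mM ATP. Unwinding read as fluorescence (525/598 nm), two reads 2 h apart.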
APE1 inh – inhibitors of human APE1 endonuclease; P27695; recombinant APE1, TAMRA/BHQ-2 abasic DNA cleavage fluorescence; Potency, µM (titrated, usually from 65.8 µM), actives largely listed as inhibitors; actives 0.35% (n = 350,000); AID 2517; further: nearly all actives have a fitted effect of over 55% in size
Target sequence (P27695 whole entry, looked up): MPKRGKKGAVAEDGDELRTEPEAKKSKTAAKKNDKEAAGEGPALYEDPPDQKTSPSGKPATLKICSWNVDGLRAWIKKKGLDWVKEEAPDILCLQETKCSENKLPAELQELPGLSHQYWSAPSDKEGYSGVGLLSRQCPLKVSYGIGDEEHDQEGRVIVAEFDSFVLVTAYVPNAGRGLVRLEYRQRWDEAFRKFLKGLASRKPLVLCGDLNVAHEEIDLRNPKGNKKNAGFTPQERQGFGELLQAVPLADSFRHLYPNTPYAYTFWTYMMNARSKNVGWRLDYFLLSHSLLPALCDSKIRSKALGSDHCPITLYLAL
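Endonuclease cleavage of a quenched abasic-site DNA duplex (50 nM) by APE1 (0.75 nM) was tracked by TAMRA dequenching. Compounds were preincubated with enzyme 15 min at room temperature; data normalized to buffer-only and DMSO wells plus NSC13755 control.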
PI5P4Ka inh – blocks human PI5P4K alpha kinase activity. P48426. actives 1.2% (n = 330,000). AID 652105. max response, %. PI5P4Kalpha enzyme, ADP-Glo luminescence, 60 min; hits give low values; active means max response of -50% or lower; inconclusive means between -30% and -50%; inactive means -30% or higher; further: value at the top dose of about 77 µM
Target sequence (P48426 whole entry, looked up): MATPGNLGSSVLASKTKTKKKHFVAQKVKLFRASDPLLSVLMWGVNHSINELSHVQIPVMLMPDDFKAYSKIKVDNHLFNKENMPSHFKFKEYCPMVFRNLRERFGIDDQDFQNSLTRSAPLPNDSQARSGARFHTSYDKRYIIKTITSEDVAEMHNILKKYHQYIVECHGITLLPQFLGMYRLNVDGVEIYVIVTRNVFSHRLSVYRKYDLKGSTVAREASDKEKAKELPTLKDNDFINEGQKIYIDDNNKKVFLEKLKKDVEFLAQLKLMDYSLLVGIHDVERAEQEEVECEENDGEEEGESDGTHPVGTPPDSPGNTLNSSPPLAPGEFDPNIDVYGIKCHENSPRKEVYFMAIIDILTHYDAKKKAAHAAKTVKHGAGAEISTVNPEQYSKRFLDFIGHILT
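Reactions run in 0.038 M HEPES pH 7.4, 0.28 mM EGTA, 0.1% CHAPS and 5% DMSO, with PI5P4Kalpha, substrate, compound and 5 microM ATP final, one hour at room temperature. Readout is ADP-Glo luminescence.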
ADP-Glo interf – ADP-Glo luciferase interference, PI5P4K counter-screen | shares compounds with PI5P4Ka inh | ADP-Glo detection counter-screen, luciferase luminescence, no enzyme | Potency, µM (series often up to 76.9 µM), hits mostly inhibitors | 1,100 tested, under 10 active
Numbers stand for hits; [ ] = another dose, or the depositor's remark. Unless noted, the call rests on the fitted dose curve; in most records, active means well fitted curve in the direction sought with a large enough effect; inconclusive means small, poorly fitted or top-dose-only effect, or another doubt; inactive means no such curve, though single readings can be large; an effect the other way counts as inactive or inconclusive.

What do the screens show for `COCC(=O)Nc1cc(Sc2ccccc2)ccc1N=C(NC(=O)OC)NC(=O)OC`?
KAT2A inh: inactive; BLM inh: inactive

How did COc1ccc(-c2cc(CNc3nc(NC(C)C)nc4cc(-c5ccccc5)sc34)on2)cc1 do in these assays?
ADP-Glo interf: inactive

Results for O=C(Nc1cc(OC(=O)C(F)(F)F)c2nonc2c1OC(=O)C(F)(F)F)C(F)(F)F ?
FEN1 inhibitor: inactive

How did COc1ccc(NC(=O)CSc2nnc(-c3ccco3)c(-c3ccco3)n2)cc1OC do in these assays?
FEN1 inhibitor: inactive; KAT2A inh: inactive; BLM inh: inactive; APE1 inh: inactive; PI5P4Ka inh: -52; ADP-Glo interf: inactive

How did Cc1nc2ccccc2c2oc(C(=O)Nc3ccc(C(C)C)cc3)cc12 do in these assays?
FEN1 inhibitor: inactive; KAT2A inh: inactive; BLM inh: inactive; RECQ1 helicase: inactive; APE1 inh: inactive; PI5P4Ka inh: inactive

What do the screens show for `C[N+]1(CC(=O)c2ccc(Oc3ccccc3)cc2)CCOCC1`?
FEN1 inhibitor: inactive

What do the screens show for `CC(C)Sc1nc(N2CCOCC2)c2c(c1C#N)CC(C)(C)N(C)C2`?
FEN1 inhibitor: inactive; KAT2A inh: inactive; BLM inh: inactive; RECQ1 helicase: inactive; APE1 inh: inactive; PI5P4Ka inh: -52.5; ADP-Glo interf: inactive

What do the screens show for `CCS(=O)(=O)N1Cc2ccccc2CC1C(=O)Nc1nnc(SCc2ccc(C#N)cc2)s1` (stereo not drawn)?
FEN1 inhibitor: inactive; KAT2A inh: inactive; BLM inh: inactive; RECQ1 helicase: inactive; APE1 inh: inactive; PI5P4Ka inh: -57; ADP-Glo interf: inactive

How did Cc1ccc(NCC(=O)Nc2ccc(Br)cc2)cc1C do in these assays?
FEN1 inhibitor: inactive; KAT2A inh: inactive; BLM inh: inactive; APE1 inh: inactive; PI5P4Ka inh: inactive; ADP-Glo interf: inactive

Results for COC(=O)c1c[nH]c(=O)c2ccccc12 ?
FEN1 inhibitor: inactive; KAT2A inh: inactive; BLM inh: inactive; RECQ1 helicase: inactive; APE1 inh: inactive; PI5P4Ka inh: -56; ADP-Glo interf: inactive

What do the screens show for `O=S(=O)(c1ccc(Br)cc1)N1CCCc2ccccc21`?
FEN1 inhibitor: inactive; KAT2A inh: inactive; BLM inh: inactive; APE1 inh: inactive; PI5P4Ka inh: inactive; ADP-Glo interf: inactive

How did Cc1nc(-c2cccc(NC(=O)Nc3ccc([N+](=O)[O-])cc3)c2)no1 do in these assays?
FEN1 inhibitor: inactive; KAT2A inh: inconclusive; BLM inh: inactive

What do the screens show for `CC(=O)N1CCN(S(=O)(=O)c2cccc(C(=O)Nc3ccc(F)c(F)c3)c2)CC1`?
FEN1 inhibitor: inactive; KAT2A inh: inactive; BLM inh: inactive; APE1 inh: inactive; PI5P4Ka inh: inactive; ADP-Glo interf: inactive

What do the screens show for `O=S(=O)(c1ccccc1)c1nc(-c2ccco2)oc1N1CCCCCC1`?
FEN1 inhibitor: inactive; KAT2A inh: inactive; BLM inh: inactive; RECQ1 helicase: inactive; APE1 inh: inactive; PI5P4Ka inh: -53; ADP-Glo interf: inactive

What do the screens show for `O=c1cc(CSc2nnc(-c3cccs3)n2Cc2ccccc2)nc2sc3ccccc3n12`?
FEN1 inhibitor: inactive; KAT2A inh: inactive; BLM inh: inactive; RECQ1 helicase: inactive; APE1 inh: inconclusive; PI5P4Ka inh: -51; ADP-Glo interf: inactive

What do the screens show for `COc1ccc2nccc(/C=C/c3ccc(N(C)C)cc3)c2c1`?
FEN1 inhibitor: inactive

Results for C[C@H]1Cc2c(COc3ccccc3)nc3c(c2CO1)CN(S(=O)(=O)c1ccc2c(c1)OCCN2C)CC3 ?
BLM inh: inactive[12.4 µM]; RECQ1 helicase: inactive[11.5 µM]; APE1 inh: inactive[12.4 µM]

Results for Cc1ccc(S(=O)(=O)N2CCN(c3nc(C(N)=O)nc4ccccc34)CC2)cc1 ?
FEN1 inhibitor: inactive

How did NS(=O)(=O)c1ccc(NC(=O)C2Cc3ccccc3CN2C(=O)c2ccco2)cc1 (stereo not drawn) do in these assays?
FEN1 inhibitor: inactive; KAT2A inh: inactive; BLM inh: inactive; APE1 inh: inactive; PI5P4Ka inh: -87; ADP-Glo interf: inactive

What do the screens show for `COc1ccccc1/C=C/c1cnccn1`?
FEN1 inhibitor: inactive

What do the screens show for `O=c1c2ccccc2nc2sc(Nc3ccc(F)cc3)nn12`?
FEN1 inhibitor: inactive; KAT2A inh: inactive; APE1 inh: inconclusive

How did O=C(c1ccc(F)cc1)c1cc2ccc(O)cc2oc1=O do in these assays?
FEN1 inhibitor: inactive; KAT2A inh: inactive; BLM inh: inactive; APE1 inh: inactive; PI5P4Ka inh: -73; ADP-Glo interf: inconclusive

What do the screens show for `Cc1cc(C)cc(NC(=O)Cn2nnc(C(=O)NCc3ccc(F)cc3)c2N)c1`?
FEN1 inhibitor: inconclusive; KAT2A inh: inactive; BLM inh: inactive; APE1 inh: inactive; PI5P4Ka inh: -56.5; ADP-Glo interf: inactive

How did O=C(Cc1ccc(OCCCc2ccccc2)cc1)NO do in these assays?
FEN1 inhibitor: inactive

What do the screens show for `O=C(NC(c1ccc(Cl)cc1)c1cc(Cl)c2cccnc2c1O)c1cccnc1` (stereo not drawn)?
FEN1 inhibitor: inactive; KAT2A inh: inactive; BLM inh: inactive; RECQ1 helicase: inactive; APE1 inh: inactive; PI5P4Ka inh: -63; ADP-Glo interf: inactive

How did CCCCCCCCCCCCCCCC[n+]1ccc(/C=C/c2c(C)[nH]c3ccccc23)cc1 do in these assays?
FEN1 inhibitor: inactive

Results for Oc1ccc(CNc2ccc(F)cc2)c2cccnc12 ?
FEN1 inhibitor: inactive; KAT2A inh: inactive; BLM inh: inactive; RECQ1 helicase: inconclusive; APE1 inh: inactive; PI5P4Ka inh: -54; ADP-Glo interf: inactive

What do the screens show for `O=C(COc1cccc2ccccc12)Nc1ccc(Cl)cc1C(=O)O`?
FEN1 inhibitor: inactive; KAT2A inh: inactive; BLM inh: inactive; APE1 inh: inactive; PI5P4Ka inh: -54; ADP-Glo interf: inactive

What do the screens show for `O=C(NCCN1CCN(c2ccccc2)CC1)C1CCCN(S(=O)(=O)c2cnc[nH]2)C1` (stereo not drawn)?
FEN1 inhibitor: inactive; KAT2A inh: inactive; BLM inh: inactive; RECQ1 helicase: inactive; APE1 inh: inactive; PI5P4Ka inh: -61; ADP-Glo interf: inactive
